# According to the supplement of paper PMC3334620:
# Whole data set: some 33,000 sequences, median “E-score (-0.5 to 0.5)” near -0.0014, cut for the highest 2% near 0.25. This excerpt belongs to a sample that is enriched for the highest values.
# Molecular target: T1, Cad1 (UniProt P24813)
# T1 sequence: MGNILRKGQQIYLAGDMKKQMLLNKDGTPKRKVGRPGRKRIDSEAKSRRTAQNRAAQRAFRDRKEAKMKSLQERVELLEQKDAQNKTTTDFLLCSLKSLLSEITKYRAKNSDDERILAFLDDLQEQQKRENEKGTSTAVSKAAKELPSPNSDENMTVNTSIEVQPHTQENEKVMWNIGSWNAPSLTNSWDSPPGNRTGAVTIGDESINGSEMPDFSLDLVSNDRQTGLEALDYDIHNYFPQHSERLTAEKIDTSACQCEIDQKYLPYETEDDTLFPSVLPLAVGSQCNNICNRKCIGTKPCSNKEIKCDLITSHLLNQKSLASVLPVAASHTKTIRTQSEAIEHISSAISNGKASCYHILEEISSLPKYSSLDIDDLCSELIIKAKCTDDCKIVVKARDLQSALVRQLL
# Experiment: PBM E-score (8-mer binding enrichment) (E-score (-0.5 to 0.5)); higher = stronger / more preferred TF binding
# Details: protein concentration: 100 nM; construct: GST-full length
# Experimental: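 Universal 'all 10-mer' protein binding microarrays (Agilent AMADID 015681) probed with GST-tagged S. cerevisiae TFs (full-length or DBD) made by in vitro transcription/translation (PURExpress), about 100-200 nM. Bound TF was detected with fluorescent anti-GST. Each ungapped 8-mer (which stands for itself and its reverse complement) is scored by the PBM enrichment score (E-score), a modified Wilcoxon-Mann-Whitney statistic from -0.5 to +0.5, computed with the Universal PBM Analysis Suite. Scale: above 0.35 generally sequence-specific binding.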
row,Sequence,PBM E-score
1,CCGAAACA,0.0714
2,ATTTAGTA,0.293
3,ATTACACC,0.108
4,TAATATAA,0.332
5,ATTAACAA,0.201
6,GTACCATA,-0.158
7,CGTAATTA,0.249
8,CTAATTTA,0.199
9,ACACAAAA,0.0974
10,ATAACGGA,0.155
11,GAACCGAC,0.105
12,AAGCTGAT,0.216
13,AACCCGTG,-0.317
14,CACAAGCG,-0.145
15,AAGAACCA,-0.00253
16,ATTCCGGA,0.254
17,CCAGGCGC,-0.0648
18,AGTCTCAT,-0.0485
19,ATTTGTGC,0.148
20,AGTAATAT,0.346
21,ATACTTCA,-0.0179
22,CGTTAGCC,0.0683
23,ACCGTCAC,-0.176
24,GGTAAGCA,0.257

row,Sequence,PBM E-score
1,ATAAGCTA,-0.0126
2,AGATCCCT,-0.312
3,TGTGAAAA,0.103
4,ACTTACAT,0.0914
5,CCTAGGCA,-0.0995
6,TAAGAACA,0.275
7,ATGTAACA,0.168
8,ATTACAGG,0.228
9,AGTTATAT,0.101
10,AGGGATCG,-0.207
11,ATGCCTTA,-0.158
12,AATGCATG,0.254
13,CTTCACGA,-0.199
14,GTTATTGA,0.159
15,ATGAACGA,0.111
16,GTAAGCAA,0.345
17,TGAAAGAA,0.253
18,GGCTTCAA,-0.139
19,CGGAGGTA,-0.0635
20,GATATGGA,0.266
21,TCGGAACA,0.268
22,ATCATAGA,0.146
23,CCTCGCGA,0.121
24,GCGCGCAA,0.303

row,Sequence,PBM E-score
1,GAACTTCA,0.066
2,ATTTGTTC,0.265
3,AAATCCTC,-0.0802
4,AAAAAATA,0.0934
5,GTGTTTAA,0.233
6,GCATAAGC,0.254
7,GTTATTTA,0.153
8,AATCGCAT,0.0873
9,GATTAGAA,0.0793
10,CGCGAAGC,0.219
11,CGGAACAC,0.235
12,ATTAGGGC,-0.0576
13,ATCGGATA,0.276
14,CTTACATC,-0.00465
15,CAATCGAA,0.0916
16,CGTAGATA,0.113
17,AAACCCAT,0.261
18,CACCTAGA,-0.156
19,CGATTCTC,0.0405
20,CCATATCA,-0.00962
21,GGCGACAC,0.0142
22,AGTCGACC,0.107
23,ACGCTCCA,0.0354
24,CACTTCGG,-0.0116

row,Sequence,PBM E-score
1,GCAGAGGA,0.0638
2,CTTATTTA,-0.00667
3,AAATAATA,0.248
4,AGATGAAA,0.02
5,AATACTAA,0.253
6,AATATAGC,0.0229
7,ATTGCTAA,0.256
8,AAATTTGA,0.325
9,CGAATACC,-0.104
10,CCTATTAA,-0.00224
11,AAATAGTG,0.258
12,GACAGATA,0.0715
13,AGGATGGG,-0.107
14,ATTCGCGC,0.17
15,CAGAGCAA,-0.0906
16,CGCGCTAA,0.256
17,CATAATGA,0.0454
18,CAAGTACG,-0.268
19,CTTCGTTA,-0.0282
20,ACTAAGCT,0.223
21,AACTTATA,0.257
22,CAGCTAAA,-0.121
